SW480 rerep – A quantitative high throughput screen for small molecules that induce DNA re-replication in SW480 colon adenocarcinoma cells | SW480 DNA re-replication, Hoechst DNA content imaging, 48 h | Potency, µM (series often up to 46.1 µM), for inactives: at the top dose re-replication activation, actives largely listed as activators | hit rate 1.8% among 340,000 | AID 624297, 2012; further: % of control where 0% means no effect; nearly all actives have a fitted effect of over 55% in size
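SW480 cells exposed to compounds for 48 hr at 37 C, 5% CO2, then Hoechst-stained 40 min. Nuclear DNA content imaged by fluorescence scanning (405 nm excitation, 500-530 nm emission); re-replication scored as increased high-intensity nuclei.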
MCF10A rerep – A quantitative high throughput screen for small molecules that induce DNA re-replication in MCF 10a normal breast cells. MCF 10A DNA re-replication, Hoechst nuclear intensity, 48 h. Potency, µM (titrated, usually from 46.1 µM), inactives show top-dose activity, positive = re-replication, hits mostly activators. hit rate 2.9% among 350,000. AID 624296, 2012; further: % of control where 0% means no effect; nearly all actives have a fitted effect of over 50% in size
KB-3-1 cytotox – qHTS assay for MDR1-selective chemotherapeutics: Primary screen using the parental adenocarcinoma cell KB-3-1; KB-3-1 viability, CellTiter-Glo ATP luminescence, 72 h; Potency, µM (series often up to 46.1 µM), usual class: cytotoxic; hit rate 1.4% among 400,000; AID 1347075, 2019; further: on the % scale 0 is the no-effect control and ±100 the full control effect; nearly all actives have a fitted effect of over 60% in size
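Parental KB-3-1 viability, qHTS format: 72 h compound exposure, 37 °C; CellTiter-Glo; media-only wells and DMSO plates as controls; concentration-effect fits on corrected data.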
KB-V1 cytotox – qHTS assay for MDR1-selective chemotherapeutics: Primary screen using the drug-selected MDR subline cells KB-V1. hit rate 3.4% among 400,000. KB-V1 MDR cells viability, CellTiter-Glo, 72 h. Potency, µM (titrated, usually from 46.1 µM), most hits filed as cytotoxic; further: on the % scale 0 is the no-effect control and ±100 the full control effect; nearly all actives have a fitted effect of over 60% in size
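Readout: CellTiter-Glo luminescence, 10 min after addition. Cells: KB-V1 MDR subline, 72 h at 37 degrees C with compound. Analysis: corrected, normalized data fitted to concentration-effect curves.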
ELG1 DNA repair – qHTS screen for small molecules that inhibit ELG1-dependent DNA repair in human embryonic kidney (HEK293T) cells expressing luciferase-tagged ELG1; HEK293T ELG1-luciferase reporter, luminescence, 16 h; DNA damage induced by 5-fluorouridine; Potency, µM (highest dose often 46.1 µM), for inactives: at the top dose activity change, negative = inhibition, most hits filed as inhibitors; AID 504467, 2011; hit rate 2.3% among 330,000; further: on the % scale 0 is the no-effect control and ±100 the full control effect; nearly all actives have a fitted effect of over 55% in size
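Step one: seed 2,000 cells per well. Step two: pin-transfer compound or DMSO alongside 5-fluorouridine. Step three: incubate 16 hr, 37 °C, 5% CO2. Step four: add ONE-Glo, wait 30 min, read luminescence.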
Starred values were filed as active, the others as inactive; i = inactive; ? = inconclusive; . = not tested or not shown. Shown are actives, neighbours in structure and some others; about 8.1% of the full set was active somewhere. The call rests on the fitted dose curve; in most records, active means well fitted curve in the direction sought with a large enough effect; inconclusive means small, poorly fitted or top-dose-only effect, or another doubt; inactive means no such curve, though single readings can be large; an effect the other way counts as inactive or inconclusive. Potency means the concentration at half of the fitted maximal effect.

SMILES | SW480 rerep | MCF10A rerep | KB-3-1 cytotox | KB-V1 cytotox | ELG1 DNA repair
CCCCCC(=O)N1C[C@@H](n2cc(-c3ccc(F)cc3)nn2)[C@H](O)C[C@@H]1c1ccc(C)cc1 | . | . | i | ? | .
O=C1c2ccccc2-c2nc3ccccc3nc21 | -11% | 17% | i | i | ?
Cc1ccnc(NC(=O)C2CCN(S(=O)(=O)c3ccc4c(c3)CC(C)N4C(=O)C3CCC3)CC2)c1 (configuration not stated) | ? | ? | i | i | 9.2µM*
CCN1CCS/C1=C\C=C\C1=[N+](CC)CCS1 | -67% | ? | i | i | 0.58µM*
CCOc1ccc(C(C)=O)cc1N1C(=O)C2C3C=CC(C3=C(C)C)C2C1=O (configuration not stated) | -9% | -10% | i | 16µM* | ?
COc1ccc(N(CC(=O)N/N=C/c2ccc(-c3ccc([N+](=O)[O-])cc3)o2)S(=O)(=O)c2ccc(C)cc2)cc1Cl | ? | ? | i | i | 2%
CC(=O)NNC(=O)c1cc2sccc2s1 | -21% | -1% | ? | i | ?
CCOc1ccc(S(=O)(=O)N(CC(=O)NCCSCc2ccccc2)c2ccccc2)cc1 | . | . | i | i | .
Cc1ccc(C)c(OCC(=O)N/N=C/c2ccc(N3CCOCC3)cc2)c1 | . | . | i | i | .
C[C@H]1C(c2ccc(F)cc2)=NN(c2ccccc2)[C@@H]1CO | 5.2µM* | 10µM* | i | i | 5%
CCCCC1(COC(=O)CCC(=O)O)C(=O)N(c2ccccc2)N(c2ccccc2)C1=O | 0% | 10% | i | i | 4%
O=[N+]([O-])c1ccc(N/N=C/c2ccccc2)c(F)c1 | ? | 5.8µM* | i | ? | ?
CC(C)NC(=O)N(C)C[C@H]1Oc2ccc(NC(=O)C3CC3)cc2C(=O)N([C@H](C)CO)C[C@@H]1C | -12% | 6% | i | i | ?
CNc1nc(C)c(C(=O)OCc2ccccc2)s1 | 1% | ? | i | 21µM* | ?
Cc1c(Cc2ccc3c(c2)OCO3)sc(NC(=O)c2ccc3ccccc3c2)c1C(N)=O | -2% | 15µM* | ? | i | 8%
O=C(NCc1cccs1)C1CC(c2ccc(Cl)cc2)=NO1 (configuration not stated) | ? | 9.2µM* | ? | ? | ?
CCN(CC(=O)Nc1ccc2c(c1)OCCO2)c1nc(-c2cccnc2)nc2ccccc12 | 2% | 6% | i | ? | 13µM*
NCC(=O)NCC(=O)OCc1ccccc1 | -29% | 1µM* | i | i | 1%
Cc1ccc(Nc2c(-c3ccc(N4CCOCC4)cc3)nc3cccc(C)n23)cc1 | . | . | i | i | .
CCOC(=O)N1CCN(C(=O)C[C@@H]2C[C@@]3(C(=O)OC)CC(C)(C)CC=C3N(Cc3ccc4c(c3)OCO4)C2=O)CC1 | . | . | i | ? | .
COc1ccc(CNC(=O)c2cccc(NC(=O)N3CCSc4ncccc43)c2)cc1 | . | . | i | i | .
COc1ccc(-c2cc3c(=O)n(CC(=O)Nc4cc(C)ccc4C)ccn3n2)cc1 | . | . | i | i | .
CC(C)OP(=O)(OC(C)C)C(Nc1ccc([N+](=O)[O-])cc1)c1cccc([N+](=O)[O-])c1 (configuration not stated) | -10% | -4% | i | i | 16%
COc1ccc(-c2cc(C(=O)N3CCN(C(c4ccccc4)c4ccccc4)CC3)no2)cc1OC | -1% | 10µM* | i | i | -17%
O=S(=O)(CCN1CCOCC1)c1ccc(Cl)cc1 | 2% | -3% | i | i | .
SMILES | SW480 rerep | MCF10A rerep | KB-3-1 cytotox | KB-V1 cytotox | ELG1 DNA repair
O=C1C=C(Nc2ccc(Cl)cc2Cl)CC(c2ccco2)C1 (configuration not stated) | 16µM* | ? | 6.5µM* | 7.3µM* | ?
Cc1ccc(NC(=O)CSc2nc3ccc(NC(=O)c4ccco4)cc3s2)cc1 | . | . | i | i | .
Fc1cc2nccnc2cc1N1CCSCC1 | -8% | -3% | i | i | 4%
CCCCNc1c(-c2ccc(OC)c(SC(C)CC)c2)nc2cc(C)ccn12 (configuration not stated) | ? | 21µM* | ? | i | ?
COc1ccc(/C=C/C(=O)c2ccccc2)cc1Cn1nnc2ccccc21 | ? | 12µM* | i | 21µM* | 14%
O=C(Nc1nc(-c2cc(Cl)sc2Cl)cs1)c1cccs1 | 18% | 8.2µM* | ? | ? | 15%
c1coc(C2Nc3ccccc3C3OCCC23)c1 (configuration not stated) | -4% | 6% | i | i | ?
CN1CCN(c2nc(-c3cccnc3)nc3scc(-c4ccccc4)c23)CC1 | ? | 18µM* | i | i | -5%
O=C(O)CSc1nnc(-c2cccnc2)n1Cc1ccccc1 | -4% | 1% | i | i | 0%
COc1ccccc1Cn1cc(C(=O)c2ccc(C)cc2)c(=O)c2cc(C)ccc21 | . | . | i | i | .
COc1ccc(NS(=O)(=O)c2ccc(NS(=O)(=O)c3ccc(SC)cc3)cc2)c(OC)c1 | 17% | ? | i | ? | -7%
CN(C)CCNC(=O)c1cccc2nc3cccc(F)c3nc12 | 22% | ? | 4.1µM* | ? | .
Cn1c(=O)c2c(nc(SCC(=O)NCc3ccco3)n2C)n(C)c1=O | -14% | -17% | i | i | 9%
CC1CCC(C(C)C)C(OC(=O)Cn2nnc3c(cnn3-c3ccccc3)c2=O)C1 (configuration not stated) | -17% | ? | i | i | 16µM*
CCN(CC)S(=O)(=O)c1cccc(NC(=O)c2ccc(-n3nc(C)cc3C)cc2)c1 | -25% | 5% | ? | 2.9µM* | 15µM*
COc1ccc(CNC(=O)CN2C(=O)c3ccc([N+](=O)[O-])cc3C2=O)cc1 | -16% | 0% | i | i | -8%

Assay outcomes as filed in PubChem.
